Most compounds without a hit are left out; they make up all but 3.4% or so of the library.
FBW7 act: FBW7 E3 ligase activators, primary screen, biochemical, AlphaScreen, human; F-box/WD repeat-containing protein 7 (Homo sapiens), Q969H0; AlphaScreen FBW7–phospho-cyclin E peptide binding, activator screen; normalized activity (activation), % at 26.1 µM; 650,000 compounds, 0.13% hits; AID 1259310, 2017; in the data active = normalized activity above about 1.9%;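 note: purified mutant Fbw7 with reduced substrate affinity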
Target sequence (Q969H0 whole entry, looked up): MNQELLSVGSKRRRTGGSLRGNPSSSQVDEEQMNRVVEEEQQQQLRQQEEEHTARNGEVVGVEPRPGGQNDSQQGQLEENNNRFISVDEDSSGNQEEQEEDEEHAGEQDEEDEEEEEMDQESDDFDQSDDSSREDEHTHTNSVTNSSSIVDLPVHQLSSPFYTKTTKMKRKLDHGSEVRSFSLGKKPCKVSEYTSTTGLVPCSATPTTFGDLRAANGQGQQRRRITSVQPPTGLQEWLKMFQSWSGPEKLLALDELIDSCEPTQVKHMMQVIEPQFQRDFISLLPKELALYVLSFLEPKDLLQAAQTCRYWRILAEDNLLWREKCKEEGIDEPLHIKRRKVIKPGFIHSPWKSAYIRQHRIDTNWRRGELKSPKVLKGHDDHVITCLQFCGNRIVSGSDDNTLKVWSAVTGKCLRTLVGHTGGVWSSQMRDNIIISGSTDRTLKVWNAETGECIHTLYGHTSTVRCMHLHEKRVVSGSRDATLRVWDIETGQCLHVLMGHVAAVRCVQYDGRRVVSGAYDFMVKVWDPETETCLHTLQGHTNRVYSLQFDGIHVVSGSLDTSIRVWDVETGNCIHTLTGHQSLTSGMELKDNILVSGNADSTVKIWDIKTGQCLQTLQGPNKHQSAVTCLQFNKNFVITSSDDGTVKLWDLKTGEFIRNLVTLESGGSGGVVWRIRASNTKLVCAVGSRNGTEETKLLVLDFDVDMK
MITF inh: MITF inhibitors, primary screen, biochemical, AlphaScreen, human; 650,000 compounds, 0.91% hits; inhibition, % at 2.6 µM; AID 1259374, 2018; Microphthalmia-associated transcription factor (Homo sapiens), O75030; AlphaScreen MITF homodimerization, bead proximity signal; in the data active = inhibition above about 50%;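 note: 0% = vehicle wells with protein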
TEAD-YAP inh: TEAD-YAP interaction inhibition, primary screen, TEAD-YAP interaction inhibitor project, luminescence, HEK-TIYL cells; TEAD-Gal4/YAP UAS-luciferase luminescence; inhibition, % at 9.12 µM; 640,000 compounds, 1.4% hits; AID 1259422, 2018; in the data active = inhibition above about 32%;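 note: 0% = median of test compound wells and 100% = reference inhibitor wells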
GPR151 ag: activators of human GPR151, primary screen, cell-based, PathHunter beta-arrestin, luminescence; G-protein coupled receptor 151 (Homo sapiens), Q8TDV0; PathHunter beta-arrestin GPR151 cells; activation, % at 11.2 µM; 650,000 compounds, 1% hits; AID 1508602, 2020; in the data active = activation above about 4.9%;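 note: 0% = median of compound wells and 100% = cells with positive control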
An asterisk follows results filed as active; ! = a repeat was not active.

SMILES	FBW7 act	MITF inh	TEAD-YAP inh	GPR151 ag
CCOC(=O)c1oc2ccccc2c1NC(=O)c1ccccc1C	0	11	-2	0
COc1ccc(-c2nc3ncnc(NCCN(C(C)C)C(C)C)c3[nH]2)cn1	0	13	9	0
CCOCCOC(=O)c1[nH]c2c(c1C)C(=O)CC(c1cc(OC)ccc1OC)C2 (configuration not stated)	0	5	45*	-1
COc1ccc(C2CC(=O)C3=C(C2)NC(C)=C(C(=O)OCc2ccccc2)C3c2cccc([N+](=O)[O-])c2)cc1 (configuration not stated)	0	1	59*	1
Cc1noc(C)c1-c1nc(Nc2ccccc2)c2ncn(C3CCCCC3)c2n1	0	7	75*	-1
COc1ccc(N2CC(O)(c3ccc(OC)c(OC)c3)[N+]3=C2CCCC3)cc1 (configuration not stated)	0	12	5	-1
COc1ccc(S(=O)(=O)NCCc2csc3nc(-c4cccc(C)c4)nn23)cc1	0	1	3	0
CCN(CC)c1ccc(/C=N/NC(=O)c2nnn(-c3nonc3N)c2CN(C)C)c(O)c1	0	-8	13	0
COc1ccccc1C(=O)Nc1ccnn1C1CCN(C/C(C)=C/c2ccccc2)CC1	0	10	4	-1
COc1cc(/C=C/c2ccc3cccc(OC(C)=O)c3n2)cc(OC)c1OC(C)=O	0	8	7	-1
O=C(OCCN1CCOCC1)c1ccc(O)c(O)c1	0	17	4	1
CC(C)N(CCNc1nc(NC2CCC(O)CC2)nc2c1ncn2Cc1ccc(C(F)(F)F)cc1)C(C)C (configuration not stated)	0	-10	6	-1
COc1ccc(OC)c(/C=C2/SC(=Nc3ccc(C)cc3)NC2=O)c1	0	15	51*	1
CC(C)N(CCNc1nc(-c2ccc(C(N)=O)cc2)nc2c1ncn2-c1ccsc1)C(C)C	0	12	61*	-1
CC(C)(C)C(=O)Nc1cc(C(=O)Nc2ccc(C(=O)O)cc2)cc(C(=O)Nc2ccc(C(=O)O)cc2)c1	1	10	5	0
CCCCn1cnc2sc3c(c2c1=O)CCC(NCc1cn2c(C)cccc2n1)C3 (configuration not stated)	0	11	-1	0
OCCNc1nc(-c2cccs2)nc2c1ncn2-c1ccsc1	0	33	67*	0
CSc1nsc(SC)c1NC(=O)Nc1ccc(Cl)cc1	0	8	15	-1
O=C(N/N=C/c1ccc(O)cc1)c1n[nH]c2c1CCC2	0	-13	59*	-4
COc1ccc2cc3c(N)nn(C(=O)c4ccc(F)cc4)c3nc2c1	0	11	36*	1
CCN1/C(=C/c2cc(C)[n+](CCO)c(C)c2)Sc2ccccc21	0	1	33*	1
Cc1ccc(S(=O)(=O)Nc2ccccc2C(=O)Nc2nc(-c3ccccc3)cs2)cc1	0	-6	34*	1
Cc1cccc(NC(=O)C(Cc2c[nH]c3ccccc23)NC(=O)OCc2ccccc2)c1C (configuration not stated)	0	10	10	2
COc1ccc(CCNc2nc(Nc3cccnc3)nc3nc[nH]c23)cc1	0	14	41*	-1
CCOC(=O)C(C)Sc1nnc(NC(=O)CCCl)s1 (configuration not stated)	3.4*	21	0	1
SMILES	FBW7 act	MITF inh	TEAD-YAP inh	GPR151 ag
Cc1c(NC(=O)C(C)OC(=O)CN2C(=O)NC(C)(C)C2=O)c(=O)n(-c2ccccc2)n1C (configuration not stated)	0	3	4	-1
C#CCN1C(=O)C(=O)c2cc(Br)ccc21	1	14	53*	1
Cc1nc2cc(-c3nc4ccccc4s3)ccc2n1-c1ccccc1	0	-13	59*	2
CCOc1ccccc1C(=O)NC1CC(=O)N(c2ccc(C)c(C)c2)C1 (configuration not stated)	0	14	43*	0
CN(C)c1ccc(/C=C/C2N(Cc3ccccc3)CCN2Cc2ccccc2)cc1	0	14	8	0
Cc1cccc(-n2c(=O)[nH]c3c(C(N)=O)nc(-c4cccs4)nc32)c1	0	6	5	-1
CCOc1ccc2c(c1)N(S(=O)(=O)c1ccc(NC(C)=O)cc1)C(C)(C)C=C2C	0	6	73*	0
CC(=O)NC(c1ccc(C)cc1)c1ccc2cccnc2c1O (configuration not stated)	-2	51*	85*	-1
NC(=O)C1CCN(C2=NS(=O)(=O)c3ccccc32)CC1	0	-1	7	-2
CCCN1C(=O)C(O)(CC(=O)c2ccccc2[N+](=O)[O-])c2ccccc21 (configuration not stated)	0	-12	5	0
CNS(=O)(=O)c1ccc(N/C=C(\C#N)c2nc3ccccc3o2)cc1	0	12	-30	1
COc1cc([N+](=O)[O-])ccc1N/C(N)=N/c1nc(C)cc(C)n1	0	-20	57*!	0
CCOc1ccc(C2C(C#N)=C(N)N(c3ccc(OC)cc3)C3=C2C(=O)CC(C)(C)C3)cc1 (configuration not stated)	0	8	47*	-1
O=C(N/N=C/c1ccccc1O)c1n[nH]c2c1CCCC2	-2	4	33*	-3
Cc1ccc(C#N)c(SCC(=O)Nc2ccccc2C(=O)O)n1	0	-13	33*	-2
CNC(=O)c1ccccc1Nc1cc(Nc2ccc(-c3cncnc3)cc2OC)ncc1C(F)(F)F	2	36	13	0
CN1CCN(CCCOc2cc(Cl)ccc2Cl)CC1	0	7	-11	-2
Cc1sc2ccccc2[n+]1CCO	0	-1	-17	1
O=C(CCc1ccccc1)N1CCc2c(nc(N3CCCC3)[nH]c2=O)C1	0	13	2	4
Cc1ccc(-c2cnc(N3CCC4(CC3)OCCO4)nc2)cc1	0	3	-49	-3
CCOc1ccc2nc(N3CCCCC3)sc2c1	0	3	53*	-6
Cc1ccc(-n2ncc3c(N4CCCC4)ncnc32)cc1	0	-9	48*	-2
O=C1CCCC2=C1C(c1cccc(O)c1)NC(=S)N2 (configuration not stated)	0	-22	65*	1
O=C(NCCCc1ccccc1)c1cc([N+](=O)[O-])ccc1Cl	1	7	53*	0
CCN(c1ccc(OC)cc1)c1c(-c2ccccc2)c(=O)c1=O	0	12	48*	0
SMILES	FBW7 act	MITF inh	TEAD-YAP inh	GPR151 ag
COc1ccc(C(c2sc3nc(C)nn3c2O)N2CCOCC2)cc1 (configuration not stated)	0	7	-2	0
CCCOC(=O)c1cccc(NC(=O)COc2ccc3c(C)cc(=O)oc3c2)c1	0	3	-8	0
COc1ccc(C(=O)c2ccc(OC)c(N)c2)cc1N	0	-10	36*	0
CC(=O)Nc1ccc(OCC(O)Cn2c3ccc(Cl)cc3c3cc(Cl)ccc32)cc1 (configuration not stated)	0	8	-15	1
Cc1ccc(-c2noc(N=O)c2NO)cc1	0	-3	36*	1
O=C1CCCN1CCCNc1nc2ncnc(NCc3ccccc3)c2[nH]1	0	7	5	1

Screens deposited in PubChem by The Scripps Research Institute Molecular Screening Center.
